Screening results as filed in PubChem.
In the library only some 1.1% were active in any assay of this set; here they are far more common.
Eya2 inh: blocks the phosphatase activity of human Eya2; recombinant Eya2, OMFP fluorescence dephosphorylation (OMFP is methylfluorescein phosphate); Potency, µM (titrated, usually from 76.9 µM), hits mostly inhibitors; 330,000 tested, 0.006% active; AID 488837; O00167
Target sequence (O00167 whole entry, looked up): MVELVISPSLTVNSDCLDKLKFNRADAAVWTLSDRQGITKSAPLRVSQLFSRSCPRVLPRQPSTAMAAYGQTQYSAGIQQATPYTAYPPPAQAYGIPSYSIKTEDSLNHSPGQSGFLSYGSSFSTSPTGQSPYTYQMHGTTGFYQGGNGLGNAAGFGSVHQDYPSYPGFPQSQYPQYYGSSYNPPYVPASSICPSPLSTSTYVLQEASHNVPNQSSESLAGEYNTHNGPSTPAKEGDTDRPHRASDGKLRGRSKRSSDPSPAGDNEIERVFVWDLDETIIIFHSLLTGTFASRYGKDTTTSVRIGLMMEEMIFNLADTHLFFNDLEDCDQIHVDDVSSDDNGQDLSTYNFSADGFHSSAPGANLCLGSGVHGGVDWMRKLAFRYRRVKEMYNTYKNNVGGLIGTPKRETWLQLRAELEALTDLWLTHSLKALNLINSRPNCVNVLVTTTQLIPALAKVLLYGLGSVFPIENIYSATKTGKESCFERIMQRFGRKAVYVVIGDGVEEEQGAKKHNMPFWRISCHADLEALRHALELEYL
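Eya2 protein (added as 0.2 uM solution) was preincubated with compound for 10 min at ambient temperature in 50 mM HEPES pH 7.5, 50 mM NaCl, 5 uM MgCl2, 0.05% BSA, 1 mM DTT. OMFP (added at 50 uM) then reacted 10 min; fluorescence read at 485/525 nm.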
TrxR1 substrate: is turned over as a substrate by rat TrxR1; purified TrxR1 substrate turnover, NADPH consumption readout; Potency, µM (titrated, usually from 114 µM); 390,000 tested, 0.01% active; O89049; also: nearly all actives have a fitted effect of over 50% in size
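Rat TrxR1, dispensed at 90 nM, was prereduced with 400 uM NADPH (final) for 5 min at ~22 deg C, then incubated with compound 15 min before 400 uM selenite. A first-read NADPH fluorescence drop versus no-compound background flagged substrates.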
TrxR1 inh: inhibitors of rat thioredoxin reductase 1; recombinant rTrxR1, NADPH fluorescence consumption, selenite substrate; Potency, µM (titrated, usually from 114 µM), usual class: inhibitors; 390,000 tested, 1% active; also: nearly all actives have a fitted effect of over 65% in size
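Rat TrxR1 (90 nM in the dispensed reagent) was pre-reduced with 400 uM NADPH for 5 min at room temperature, then incubated with compound for 15 min. After 400 uM selenite was added, NADPH fluorescence (Ex 340/Em 450 nm) was followed for 8 min.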
RGS4 inhibitor: human RGS4 inhibition; Transcreener GDP fluorescence polarization, RGS4-accelerated GTP hydrolysis; Potency, µM (titrated, usually from 114 µM), usual class: inhibitors; 390,000 tested, 0.039% active; AID 504845; also: nearly all actives have a fitted effect of over 75% in size
Target sequence (P49798 whole entry, looked up): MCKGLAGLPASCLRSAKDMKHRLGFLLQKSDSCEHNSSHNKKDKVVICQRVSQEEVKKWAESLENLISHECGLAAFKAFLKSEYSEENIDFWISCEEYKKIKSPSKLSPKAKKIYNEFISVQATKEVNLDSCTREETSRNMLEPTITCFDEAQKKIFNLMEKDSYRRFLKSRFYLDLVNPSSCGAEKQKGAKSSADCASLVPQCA
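MLSMR compounds (23 nl, pin-transferred) preincubated 10 min at room temperature with a 500nM (2x) first reagent, then RGS4 at 900nM (2x) plus Transcreener GDP mix added; fluorescence polarization (620/688 nm) read before and after 90 min at 30 °C.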
IDH1 R132H inh: blocks human mutant IDH1 R132H enzyme | O75874 | IDH1-R132H enzyme, NADPH consumption, diaphorase/resazurin fluorescence | Potency, µM (doses to about 76.6 µM), actives largely listed as inhibitors | 390,000 tested, 0.093% active; also: nearly all actives have a fitted effect of over 65% in size
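IDH1-R132H (0.5 ug/mL dispensed) in pH 7.5 Tris buffer was preincubated 30 min with compound, then given a substrate mix of 0.016 mM NADPH and 2 mM alpha-KG for 80 min at room temperature; remaining NADPH was read by diaphorase/resazurin fluorescence.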
Large screens that a line does not name were inactive. Calls follow the shape of the dose curve; as a rule, active = well fitted curve in the direction sought with a large enough effect; inconclusive = small, poorly fitted or top-dose-only effect, or another doubt; inactive = no such curve, though single readings can be large; an effect the other way counts as inactive or inconclusive.

CNc1ccc(Br)cc(C(=O)/C=C/c2cc(OC)ccc2OC)c1=O	TrxR1 inh 35.5µM, RGS4 inhibitor inconclusive
Cn1c(=S)[nH]c2cc(C(=O)N3CCN(C(=O)c4ccccc4)CC3)ccc2c1=O	none (no result: Eya2 inh, IDH1 R132H inh)
COc1ccccc1CN1CCC(CNC(=O)c2cnn(-c3ccc(Cl)cc3)c2C2CCN(C(=O)OC(C)(C)C)CC2)CC1	none (no result: Eya2 inh)
CC(=O)c1cccc(NC(=O)N2CCCC(C(=O)c3cc(F)ccc3F)C2)c1 (stereo unspecified)	none
CCCCS(=O)(=O)/C=C\C=C/S(=O)(=O)CCCC	TrxR1 inh 3.5µM, RGS4 inhibitor inconclusive
COc1ccc2c(c1)C(=O)N1[C@H]3c4cc(OC)ccc4OC[C@@H]3[C@H](c3ccccc3)[C@]1(C)C(=O)N2	none
O=C(O)CC1CCC(=C(Cl)Cl)C1 (stereo unspecified)	TrxR1 inh 1µM
O=C1S/C(=C\c2ccc(N3CCOCC3)o2)C(=O)N1Cc1c(F)cccc1Cl	TrxR1 inh 2.5µM
COc1ccc(-c2noc(N3CCN(c4cccc(Cl)c4)CC3)n2)cc1OC	none (no result: Eya2 inh)
O=C(CC(Nc1cccc(Cl)c1Cl)C(=O)O)c1ccccc1 (stereo unspecified)	TrxR1 inh 40µM, RGS4 inhibitor inconclusive
CCN(C(=O)CSc1nnc(-c2cc(OC)c(OC)c(OC)c2)o1)c1ccccc1	TrxR1 inh 45µM (no result: Eya2 inh)
Cc1[nH]c2ccccc2c1C1=CC(=O)C=CC1=O	TrxR1 inh 25µM, RGS4 inhibitor inconclusive (no result: Eya2 inh)
Cc1ccnc(NCc2cc(C)ccc2O)c1	none
CCOC(=O)N1CCN(c2cc(=O)n(-c3ccc(OC)cc3)c(=O)[nH]2)CC1	TrxR1 inh inconclusive
COc1ccc(S(=O)(=O)N2CCC(NC(=O)c3cccc(F)c3)CC2)cc1	none
O=C(O)/C(=C/c1ccco1)NC(=O)c1ccc(Br)o1	none
N#Cc1ccsc1NC(=O)COC(=O)CCS(=O)(=O)c1ccccc1	none
O=[N+]([O-])c1ccc(Sc2ccccn2)nc1	none
CC(=C\C(=O)O)/C(=C/c1ccc(C)o1)C(=O)O	TrxR1 inh 71µM
Cc1ccc(-c2cc(-c3ccc(Cl)cc3)c(C#N)c(N)n2)o1	TrxR1 inh 50µM, RGS4 inhibitor inconclusive
COc1ccc2oc(=O)c(-c3nnc(NCc4ccco4)s3)cc2c1	TrxR1 inh 16µM, RGS4 inhibitor inconclusive
Cc1c(-c2ccccc2)nc(-c2ccccc2)[nH]c1=O	none
CCNC(=O)c1c(NC(=O)c2nc(S(=O)(=O)CC)ncc2Cl)sc2c1CCCC2	TrxR1 inh 14.1µM (no result: Eya2 inh)
Nc1nc(Cl)nc2c1ncn2[C@@H]1O[C@H](COP(=O)(O)OP(=O)(O)OP(=O)(O)O)[C@@H](O)[C@H]1O	RGS4 inhibitor 0.53µM (no result: IDH1 R132H inh)
O=C1S/C(=C\c2ccc(N3CCOCC3)o2)C(=O)N1c1ccccc1	TrxR1 inh 4µM, RGS4 inhibitor inconclusive
Cn1c(=O)n(C)c2cc(NC(=O)CCl)ccc21	TrxR1 inh 50.1µM
COc1ccccc1-c1nc(S(=O)(=O)c2ccc(Cl)cc2)c(N2CCCCCC2)o1	none (no result: Eya2 inh, IDH1 R132H inh)
O=c1ccn([C@@H]2O[C@H](COP(=O)(O)O)[C@@H](O)[C@H]2O)c(=O)[nH]1	RGS4 inhibitor 38µM (no result: Eya2 inh, TrxR1 substrate, TrxR1 inh, IDH1 R132H inh)
O=C(Cc1ccc(NC(=O)N2CCSc3ncccc32)cc1)NCc1ccccc1Cl	none (no result: Eya2 inh)
COc1cc2c(=O)n(CCC(=O)NCC3CCCO3)c(=O)n(CC(=O)Nc3ccc(C)c(C)c3)c2cc1OC (stereo unspecified)	none
COc1cc2c(cc1OC)CN(C(=O)CN1CCN(S(=O)(=O)c3ccc(C)c(C)c3)CC1)CC2	none
COc1cccc(-c2nc(CS(=O)CC(=O)O)c(C)o2)c1 (stereo unspecified)	none
Cc1ccc(NC(=O)c2ccc3c(c2)S(=O)(=O)c2ccccc2C3=O)cc1S(=O)(=O)N1CCOCC1	none
CCC(=O)OCCNc1cc(SCCC(=O)OC)c2nonc2c1[N+](=O)[O-]	TrxR1 inh 8.91µM
Cc1ccc(C(=O)NCc2nnc3c(C(F)(F)F)cc(Cl)cn23)o1	none
CSc1nc2c(c(=O)n1-c1ccccc1)SCC2	none
COC(=O)CNC(c1ccccc1)c1cc(Br)ccc1NC(=O)CCN1CCOCC1 (stereo unspecified)	TrxR1 inh 2.2µM
Cc1nnc(SCC2=C(C(=O)O)N3C(=O)C(NC(=O)Cn4nc(C(F)F)c(Cl)c4C)C3SC2)s1 (stereo unspecified)	none
O=C(CN1C(=O)NC2(CCCCC2)C1=O)Oc1ccc2ccc(=O)oc2c1	TrxR1 inh 50µM
Cc1ccc2nc(-c3ccc(C)o3)c(Nc3ccccc3)n2c1	TrxR1 inh 18µM (no result: Eya2 inh, IDH1 R132H inh)
Cc1ccc(S(=O)(=O)/N=S(/c2ccccc2)C(C)C)cc1 (stereo unspecified)	none
N#Cc1c(NC(=O)/C=C/c2ccco2)sc2c1CCCC2	TrxR1 inh 40µM, RGS4 inhibitor inconclusive
CN1C(=O)N(CC(=O)N2CCN(S(=O)(=O)c3ccc4c(c3)CCC4)CC2)C(=O)C12CCCCC2	none
O=C1/C(=C/C=C/c2ccco2)SC(=S)N1NS(=O)(=O)c1ccccc1	TrxR1 inh 45µM
CCc1nn(CC(=O)NC(C)CCc2ccccc2)c(=O)c2cc3c(OC)cccc3n12 (stereo unspecified)	none (no result: Eya2 inh)
Cc1ccc(CN(C)C(=O)c2ccccc2Oc2ccccc2)o1	TrxR1 inh 11µM, RGS4 inhibitor inconclusive
COC(=O)C1=C(O)/C(=C\c2cc(C)n(-c3ccccc3C)c2C)N=C1C	none
COC(CN(C(=O)CCl)C(C(=O)NC1CCCCC1)c1ccc(Cl)cc1)OC (stereo unspecified)	TrxR1 inh 35µM
Cc1[nH]c2ccccc2c1C1C(c2ccccc2)=NN=C(C(C)C)N1O (stereo unspecified)	TrxR1 inh 44.7µM
CC(=O)c1c(C)c2c(n1CCN(C)C)CCCC2	none
O=c1[nH]c(-c2ccc(-c3cccc(Cl)c3)o2)nc2ccccc12	TrxR1 inh 50µM, RGS4 inhibitor inconclusive (no result: IDH1 R132H inh)
CC(C)Cc1ccc(S(=O)(=O)N2CCOCC2)cc1	none
O=Cc1cccc(OC(=O)/C=C/c2ccco2)c1	TrxR1 inh 32µM
CCOC(=O)c1nnc(-c2ccccc2)nc1Sc1ccccc1Cl	none
CC1Cc2ccccc2N1CC(=O)Nc1ccc2c(c1)OCCCO2 (stereo unspecified)	Eya2 inh inconclusive
O=C(Nc1ccccc1)NN(C(=O)CCl)c1ccccc1	TrxR1 inh 7.9µM
N#CC1=C(N)Oc2c(ccc3cccnc23)C1c1cccnc1 (stereo unspecified)	TrxR1 inh 50µM
Cc1cc(C)n2c(SCCN3C(=O)c4ccccc4C3=O)nnc2n1	none
COc1ccc(C[C@@H]2OC3(C=CC(=O)C=C3)O[C@H]2Cc2ccc(OC)cc2)cc1	TrxR1 inh 0.56µM, RGS4 inhibitor inconclusive (no result: Eya2 inh)
CCN(CC)c1ccc(/C=C2\SC(=O)N(C(C)C)C2=O)o1	TrxR1 inh 4µM, RGS4 inhibitor inconclusive
N#CC1(NC(=O)CN2C(=O)c3ccccc3C2=O)CCCCC1	none
